Screening data (PubChem)
PAFAH2 FP inh: PAFAH2 enzyme inhibitors, primary screen, biochemical, fluorescence polarization, human | Platelet-activating factor acetylhydrolase 2, cytoplasmic (Homo sapiens), Q99487 | recombinant PAFAH2, FP-rhodamine activity probe | inhibition, % at 3.39 µM | 0.99% of 340,000 active;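 active = inhibition above the mean over all tested compounds plus 3 SD, cut at about 30% in these data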;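 note: inhibitors block probe labeling of enzyme so polarization drops; 0% = enzyme with DMSO and 100% = wells lacking PAFAH2 protein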
PP5 primary: PP5 phosphatase inhibitors, primary screen, biochemical, fluorescence; 0.18% of 320,000 active; Serine/threonine-protein phosphatase 5 (Homo sapiens), P53041; AID 1987, 2009; purified PP5c, OMFP substrate fluorescence; inhibition, % at 6.7 µM;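 active = inhibition above the campaign's mean inhibition across all tested compounds plus 3 SD, cut at about 9.5% in these data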;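 note: 0% = DMSO only and 100% = 100 µM cantharidin control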
pPAFAH inh: pPAFAH enzyme inhibitors, primary screen, biochemical, fluorescence polarization, human; Platelet-activating factor acetylhydrolase (Homo sapiens), Q13093; recombinant pPAFAH, FP-rhodamine probe fluorescence polarization; inhibition, % at 3.39 µM; 1.5% of 330,000 active; AID 463082, 2010;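 active = inhibition above the mean inhibition across the screen plus 3 SD, cut at about 25% in these data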;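 note: inhibitors block binding of the rhodamine activity-based probe so polarization drops; 0% = enzyme with DMSO and 100% = wells lacking pPAFAH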
PAFAH1B2 FP inh: PAFAH1B2 enzyme inhibitors, primary screen, biochemical, fluorescence polarization, human; recombinant PAFAH1B2, FP-rhodamine activity probe; Platelet-activating factor acetylhydrolase IB subunit alpha2 (Homo sapiens), P68402; AID 492953, 2010; inhibition, % at 3.39 µM; 1.2% of 340,000 active;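 active = inhibition above the mean of all tested compounds plus 3 SD, cut at about 24% in these data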;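 note: 0% = enzyme with DMSO and 100% = wells lacking PAFAH1B2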
Target sequence (P68402 whole entry, looked up): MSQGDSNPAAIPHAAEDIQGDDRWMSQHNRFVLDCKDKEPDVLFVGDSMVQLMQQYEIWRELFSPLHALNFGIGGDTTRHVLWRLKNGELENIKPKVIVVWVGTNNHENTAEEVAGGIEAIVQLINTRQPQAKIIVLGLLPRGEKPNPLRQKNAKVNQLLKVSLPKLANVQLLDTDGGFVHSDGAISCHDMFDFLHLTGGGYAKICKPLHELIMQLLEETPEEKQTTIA
PP1 counter: PP1-alpha phosphatase inhibitors, primary screen, counter-screen for PP5 inhibitor project, biochemical, fluorescence, OMFP substrate, single point. inhibition, % at 6.7 µM. 0.9% of 320,000 active. Serine/threonine-protein phosphatase PP1-alpha catalytic subunit (Homo sapiens), P62136. purified PP1alpha;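 active = inhibition above the mean inhibition of all tested compounds plus 3 SD, computed separately for each screening campaign, cut at about 15% in these data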
PAFAH1B3 FP inh: PAFAH1B3 enzyme inhibitors, primary screen, biochemical, fluorescence polarization, human. 0.28% of 340,000 active. recombinant PAFAH1B3, FP-rhodamine probe. inhibition, % at 3.39 µM. Platelet-activating factor acetylhydrolase IB subunit alpha1 (Homo sapiens), Q15102. AID 492972, 2010;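 active = inhibition above the screen-wide average of all tested compounds plus 3 SD, cut at about 25% in these data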;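 note: 0% = enzyme with DMSO only and 100% = wells lacking PAFAH1B3 protein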
Target sequence (Q15102 whole entry, looked up): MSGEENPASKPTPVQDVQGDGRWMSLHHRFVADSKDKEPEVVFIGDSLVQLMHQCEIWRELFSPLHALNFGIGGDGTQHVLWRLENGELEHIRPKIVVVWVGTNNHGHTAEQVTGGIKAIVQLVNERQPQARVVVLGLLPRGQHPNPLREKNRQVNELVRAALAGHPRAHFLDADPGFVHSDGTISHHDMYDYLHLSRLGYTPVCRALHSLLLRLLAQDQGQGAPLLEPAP
PP1 inh confirm: PP1 phosphatase inhibitors, confirmation, biochemical, fluorescence, OMFP substrate, triplicate; 52% of 1,900 active; purified PP1alpha; AID 2358, 2010; inhibition, % at 6.7 µM; shares compounds with PP1 counter;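 active = mean PP1 inhibition above a set limit taken from the earlier primary screen, cut at about 15% in these data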
PP5 counter: PP5 phosphatase inhibition by PP1 hits, confirmation, counter-screen for PP1 inhibitor project, biochemical, fluorescence, triplicate. shares compounds with PP1 counter. purified PP5c, OMFP fluorescence. inhibition, % at 6.7 µM. 4% of 1,900 active;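 active = mean PP5 inhibition over triplicate wells above about 9.5% taken from the earlier PP1 screen, limit read from the data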
Active calls of the source: *; x = not tested or not shown. Sampled rows, rich in hits. Any-hit rate of the full collection: about 3.4%.

SMILES	PAFAH2 FP inh	PP5 primary	pPAFAH inh	PAFAH1B2 FP inh	PP1 counter	PAFAH1B3 FP inh	PP1 inh confirm	PP5 counter
Cc1cc(-c2csc(NC(=O)c3ccc(=O)[nH]c3)n2)c(C)n1Cc1ccccc1	-14	-1	31*	7	28*	9	14	-2
Oc1ccc(C[C@H]2CNC(=S)N2CC2CCCN2C[C@H](Cc2ccc(O)cc2)N2C[C@H](Cc3ccc(O)cc3)N(CC3CCCCCC3)C2=S)cc1 (stereo partly specified)	-15	x	x	-6	x	-13	x	x
CN(CC(=O)Nc1ccc(F)cc1)C(=O)c1cc(-c2cccs2)nn1-c1ccccc1	6	x	x	4	x	0	x	x
S=c1[nH]nc(-c2cccnc2)n1-c1ccc2c(c1)OCCO2	2	0	3	6	52*	5	-2	-4
N#Cc1c(NC(=O)COC(=O)C2CC3C=CC2C3)oc(-c2ccccc2)c1-c1ccccc1 (stereo unspecified)	-1	-2	21	14	19*	9	10	-3
FC(F)(F)c1ccc(C2[C@H]3CN(Cc4cccnc4)[C@H](c4ccccc4)C34CC2(c2cccnc2)C4)cc1 (stereo partly specified)	-9	5	-1	3	19*	1	7	-1
CCCC(=O)NC(c1ccc(C)cc1)c1ccc2cccnc2c1O (stereo unspecified)	0	2	13	1	23*	11	18*	-3
Cc1cccc(Nc2nc(NCc3ccco3)c3ccccc3n2)c1	-8	10*	3	2	25*	10	14	4
CCC1CCCCN1CCCCOc1cccc(Cl)c1 (stereo unspecified)	1	1	0	4	0	-1	x	x
O=C(CCN1C(=O)/C(=C\c2ccccc2)SC1=S)Nc1ccc(C(=O)O)cc1	3	2	3	2	20*	2	9	0
CCCCC(=O)NC(c1ccc(Cl)cc1)c1ccc2cccnc2c1O (stereo unspecified)	3	4	11	3	32*	6	21*	-5
COc1cc(NCCCCCCCN)c2ncccc2c1	-1	4	3	7	1	15	x	x
CCC(C)N(C(=O)C(F)(F)F)C(C(=O)NC1CCCCC1)c1ccncc1 (stereo unspecified)	7	2	-5	5	-3	0	x	x
O=C(O)c1cn(-c2ccccc2)nc1C(=O)O	-3	-1	-3	-4	0	1	x	x
N#Cc1cccnc1N1CCC(C(N)=O)CC1	-2	-2	4	1	-4	2	x	x
